Screens (PubChem)
HEK293 tox: cytotoxic in the GLP-1 receptor inverse agonist counter-screen | HEK293 cAMP-luciferase reporter cells, luminescence, 24 h | 410,000 tested, 0.13% active | Potency, µM (top dose mostly 38.3 µM), inactives show top-dose activity change, negative = inhibition, most hits filed as inhibitors | AID 624418;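 also: loss of luciferase light is scored as toxicity; % is scaled to controls: 0 for no effect and ±100 for the full control effect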
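Seeding density was 200 cells/uL; after overnight-length (12 h) culture, 23 nL compounds went on for 24 h at 37 °C. Readout used a luciferase detection reagent, luminescence taken after 12 min at room temperature.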
GLP-1R agonist: agonists of human GLP-1 receptor; Potency, µM (series often up to 45.6 µM), inactives show at the top dose activation, most hits filed as activators; 380,000 tested, 0.007% active; HEK293 GLP-1R CRE-luciferase, luminescence, 4-6 h; cells express a hypersensitive GLP-1R form; P43220; AID 624172; also: % of control where 0% means no effect
Target sequence (P43220 whole entry, looked up): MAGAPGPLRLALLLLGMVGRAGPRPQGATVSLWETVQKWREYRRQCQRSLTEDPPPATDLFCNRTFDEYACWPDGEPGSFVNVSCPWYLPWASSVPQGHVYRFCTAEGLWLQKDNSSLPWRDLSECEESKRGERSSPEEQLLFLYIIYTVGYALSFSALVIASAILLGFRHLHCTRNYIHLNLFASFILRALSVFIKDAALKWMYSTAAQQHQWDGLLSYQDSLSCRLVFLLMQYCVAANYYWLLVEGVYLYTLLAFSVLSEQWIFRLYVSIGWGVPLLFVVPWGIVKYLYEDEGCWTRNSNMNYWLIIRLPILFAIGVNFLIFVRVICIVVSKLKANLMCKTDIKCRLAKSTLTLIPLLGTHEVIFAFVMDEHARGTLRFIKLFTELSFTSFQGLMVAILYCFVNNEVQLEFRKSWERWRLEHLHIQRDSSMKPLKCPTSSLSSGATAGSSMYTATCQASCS
GLP-1R inv ag: GLP-1 receptor (human) inverse agonism; HEK293 GLP-1R CRE-luciferase, luminescence, 24 h; GLP-1R form is constitutively active; Potency, µM (series often up to 38.3 µM), without a hit: at the top dose activity change, negative = inhibition, actives largely listed as inhibitors; 410,000 tested, 1.6% active; AID 624417; also: % is scaled to controls: 0 for no effect and ±100 for the full control effect; nearly all actives have a fitted effect of over 55% in size
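Cells are plated, allowed 12 hours at 37 deg C, then treated with compounds for 24 hr before luciferase detection reagent is added and luminescence is read after 12 min at room temperature. The HEK293 line carries constitutively active GLP-1R with a cAMP-responsive reporter.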
Starred values were filed as active, the others as inactive; [ ] = another dose, or the depositor's remark. Shown are actives, neighbours in structure and some others; about 1.7% of the full set was active somewhere. Calls follow the shape of the dose curve; as a rule, active = well fitted curve in the direction sought with a large enough effect; inconclusive = small, poorly fitted or top-dose-only effect, or another doubt; inactive = no such curve, though single readings can be large; an effect the other way counts as inactive or inconclusive. Potency is read from the fitted curve at half-maximal effect.

`COc1cccc(/C=N/n2c(SC)nnc2-c2ccccc2)c1O` gave HEK293 tox 180%, GLP-1R agonist 16% and GLP-1R inv ag inconclusive.
CCOC(=O)[C@]12Cc3cc(C)ccc3[C@H]1N(Cc1ccccc1)C(=O)c1cc(F)c(F)cc12 was read as HEK293 tox -27%, GLP-1R agonist -32% and GLP-1R inv ag 11µM*.
For CCCN(CCC)CCc1c[nH]c2ccccc12 the results were GLP-1R agonist 3%[96 µM].
CCC(=O)c1ccc2c(c1)N(CCCN(C)C)c1ccccc1S2 was read as HEK293 tox inconclusive, GLP-1R agonist 16% and GLP-1R inv ag 11µM*.
Screening Cc1ccc(C(=O)Nc2nc3ccccc3n2CCN2CCCC2)cc1 returned HEK293 tox inconclusive, GLP-1R agonist -19% and GLP-1R inv ag inconclusive.
`CCCN(CCC)c1nc(NC2CCN(C(=O)OCC)CC2)nc(OC)n1` gave HEK293 tox inconclusive, GLP-1R agonist 8% and GLP-1R inv ag 2.8µM*.
CCOc1ccc(NC(=O)C2C(C(=O)O)C3(Cl)C(Cl)=C(Cl)C2(Cl)C3(Cl)Cl)cc1 (stereo not given) was read as HEK293 tox -6%, GLP-1R agonist 0% and GLP-1R inv ag inconclusive.
For COc1cc(CN2CCCC(C(=O)c3sccc3C)C2)cc(OC)c1O (stereo not given) the results were HEK293 tox 1%, GLP-1R agonist -4% and GLP-1R inv ag 9%.
COC(=O)c1ccc(COc2ccccc2/C=N/NS(=O)(=O)c2ccc(C)cc2)cc1 was read as HEK293 tox inconclusive, GLP-1R agonist -12% and GLP-1R inv ag 0%.
CC/C(=C(\c1ccc(O)cc1)c1ccc(OCCN(C)C)cc1)c1ccccc1 was read as HEK293 tox -6%, GLP-1R agonist 17% and GLP-1R inv ag inconclusive.
For COC(=O)c1ccc(Nc2cc(C)nc3ccc(C)cc23)cc1 the results were HEK293 tox inconclusive, GLP-1R agonist 5% and GLP-1R inv ag 10µM*.
`COc1cccc(NP(=O)(Oc2ccc(Cl)cc2)Oc2ccc(Cl)cc2)c1` gave HEK293 tox inconclusive, GLP-1R agonist -5% and GLP-1R inv ag inconclusive.
Screening O=C(NCC1CCCO1)c1cccc2c1C(=O)c1ccc(N3CCC(Cc4ccccc4)CC3)cc1S2(=O)=O (stereo not given) returned HEK293 tox 63%, GLP-1R agonist -3% and GLP-1R inv ag inconclusive.
Screening CN1C2CCC1CC(OC(=O)c1ccc([N+](=O)[O-])cc1)C2 (stereo not given) returned HEK293 tox 7%, GLP-1R agonist -4% and GLP-1R inv ag 4µM*.
Screening O=C(NCc1ccc2c(c1)CCN2C(=O)c1ccccc1)Nc1cccc(C(F)(F)F)c1 returned HEK293 tox -23% and GLP-1R inv ag 4µM*.
For COc1ccc(CCNC(=O)c2c(N)n(CCN3CCOCC3)c3nc4ccccc4nc23)cc1OC the results were HEK293 tox 115%, GLP-1R agonist 0% and GLP-1R inv ag 10µM*.
`O=C(CNC(=O)OCc1ccccc1)Nc1ccc(Br)cc1C(=O)c1ccccc1` gave HEK293 tox -27%, GLP-1R agonist -9% and GLP-1R inv ag 11µM*.
`CN(CC(=O)Nc1cccc(F)c1)CC(=O)Nc1cccc(S(=O)(=O)N(C)c2ccccc2)c1` gave HEK293 tox inconclusive, GLP-1R agonist -8% and GLP-1R inv ag inconclusive.
`C[N+]1(C)[C@@H]2CC(OC(=O)[C@@H](CO)c3ccccc3)C[C@@H]1[C@H]1O[C@H]12` (stereo not given in full) gave GLP-1R agonist 0%.
CCn1c(C)nc2cc(C(=O)N/N=C(\C)c3ccc(OC)cc3O)ccc21 was read as HEK293 tox inconclusive, GLP-1R agonist 10% and GLP-1R inv ag inconclusive.
CCOC(=O)[C@]12Cc3cc(C)ccc3[C@H]1N(Cc1ccccc1)C(=O)c1ccccc12 was read as HEK293 tox 1%, GLP-1R agonist -1% and GLP-1R inv ag inconclusive.
Screening O=c1[nH]c2ccccc2n1C1CCN(Cc2ccc(-c3nc4ccccc4nc3-c3ccccc3)cc2)CC1 returned HEK293 tox inconclusive, GLP-1R agonist -2% and GLP-1R inv ag inconclusive.
`COc1ccc(N=C2S/C(=C\c3ccc(Cl)c([N+](=O)[O-])c3)C(=O)N2CCN(C)C)cc1` gave HEK293 tox 11µM*, GLP-1R agonist -4% and GLP-1R inv ag inconclusive.
For CC(Oc1ccccc1)C(=O)Nc1ccc(C(=O)OCc2cc(=O)n3nc(C4CC4)sc3n2)cc1 (stereo not given) the results were HEK293 tox -5% and GLP-1R inv ag inconclusive.
c1ccc(N2CCN(c3nc(NCc4ccco4)c4ccccc4n3)CC2)cc1 was read as HEK293 tox inconclusive, GLP-1R agonist -4% and GLP-1R inv ag 7.1µM*.
For CS(=O)(=O)c1ccc(C(=O)OCC(=O)NCc2cccs2)cc1[N+](=O)[O-] the results were HEK293 tox inconclusive, GLP-1R agonist -23% and GLP-1R inv ag inconclusive.
Screening C=CCN1C(=O)/C(=C/c2ccc(O)c(OC)c2)S/C1=N/c1nccs1 returned HEK293 tox 60%, GLP-1R agonist 21% and GLP-1R inv ag 28%.
COc1ccccc1CNCC(=O)Nc1cc(S(=O)(=O)N2CCCCC2)ccc1C was read as HEK293 tox 3%, GLP-1R agonist 3% and GLP-1R inv ag inconclusive.
For O=c1[nH]c(=O)n(C2CCCCCC2)c(O)c1C=NCc1ccc(F)cc1 the results were HEK293 tox -19%, GLP-1R agonist -3% and GLP-1R inv ag 10µM*.
Cc1cccc(-c2cc3nc(-c4ccccc4)cc(N4CCC5(CC4)OCCO5)n3n2)c1 was read as HEK293 tox 113%, GLP-1R agonist 0% and GLP-1R inv ag 10µM*.
Screening CC(C)C[C@H]1CNC(=S)N1C[C@H]1CCCN1C[C@H](Cc1ccc(O)cc1)N1C[C@H](Cc2ccc(O)cc2)N(CC2CCCCCC2)C1=S returned HEK293 tox inconclusive, GLP-1R agonist -5% and GLP-1R inv ag inconclusive.
Screening FC(F)(F)c1ccc2c(c1)nnn2C1CCN(Cc2nnnn2Cc2ccccc2)CC1 returned HEK293 tox -10%, GLP-1R agonist 1% and GLP-1R inv ag inconclusive.
For COc1ccc(C(C)(C)C)cc1NC(=O)CCCn1c(=O)oc2ccccc21 the results were HEK293 tox -1%, GLP-1R agonist -1% and GLP-1R inv ag inconclusive.
For Cc1cc(N=Nc2ccccc2C)ccc1N the results were HEK293 tox -21%, GLP-1R agonist 17% and GLP-1R inv ag 10µM*.
Screening C[C@@H]1CN([C@@H](C)CO)C(=O)c2c(c3ccccc3n2C)-c2ccccc2CO[C@H]1CN(C)C(=O)[C@H](C)c1ccccc1 returned HEK293 tox -11%, GLP-1R agonist 0% and GLP-1R inv ag inconclusive.
Screening CCN(CC)CCNCC1C(=O)O[C@@H]2C[C@@]3(C)CCC[C@H](C)C3=C[C@H]12 (stereo not given in full) returned HEK293 tox inconclusive, GLP-1R agonist -1% and GLP-1R inv ag inconclusive.
`CCOc1ccc(-c2cc(C(=O)N3CCN(S(=O)(=O)c4cc(Cl)ccc4OC)CC3)[nH]n2)cc1` gave HEK293 tox -13% and GLP-1R inv ag inconclusive.
For CN(C)CCc1c[nH]c2cccc(O)c12 the results were GLP-1R agonist 3%[96 µM].
For O=C(Nc1cc(Sc2nc3ccccc3s2)cc([N+](=O)[O-])c1)c1ccccc1 the results were HEK293 tox inconclusive, GLP-1R agonist -4% and GLP-1R inv ag inconclusive.
